Data reported in article PMC5540273 (PLoS ONE, 2017).

How the values were obtained:
Settings in all cases: concentration: 1 μM,replicates: in singlicate; n = 1
PIK3C2G = test system: PIK3C2G
PIK3CA = test system: PIK3CA
PIK3CB = test system: PIK3CB
PIK3CD = test system: PIK3CD
PIK3CG = test system: PIK3CG
PIK4CB = test system: T1, PIK4CB
T1 construct: gene PI4KB

PIKFYVE = test system: PIKFYVE
PIM1 = test system: PIM1
PIM2 = test system: PIM2
PIM3 = test system: PIM3
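Further: KINOMEscan kinase panel screen.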

Row | SMILES | %Inh (PIK3C2G) [%] | %Inh (PIK3CA) [%] | %Inh (PIK3CB) [%] | %Inh (PIK3CD) [%] | %Inh (PIK3CG) [%] | %Inh (PIK4CB) [%] | %Inh (PIKFYVE) [%] | %Inh (PIM1) [%] | %Inh (PIM2) [%] | %Inh (PIM3) [%]
1 | c1ccc(Oc2ccc(Nc3ccnc4ccc(-c5ccccn5)cc34)cc2)cc1 [GW407034] | 0 | 0 | 27 | 0 | 0 | 0 | 0 | 9 | 0 | 0
2 | C[C@@H](Oc1cc(-n2cnc3cc(-c4ccncc4)ccc32)sc1C(N)=O)c1ccccc1Cl [GSK479719] | 0 | 0 | 0 | 0 | 0 | 0 | 27 | 0 | 0 | 0
3 | Cc1cccc2c(-c3ccncc3)c(-c3ccc(F)cc3)nn12.Cl [GW461487] | 0 | 0 | 0 | 0 | 0 | 0 | 0 | 18 | 0 | 0
4 | OCCn1cc(-c2cnc3nnn(Cc4ccc5ncccc5c4)c3n2)cn1 | 0 | 0 | 0 | 0 | 0 | 0 | 40 | 1 | 0 | 10
5 | CC(C(=O)NC1CCN(c2ccnc(Nc3ccc(F)cc3)n2)C1)c1ccc(Cl)cc1 (stereo not drawn) [GSK1379713] | 0 | 0 | 0 | 15 | 0 | 0 | 9 | 9 | 0 | 0
6 | CN(c1cccc(CNc2nc(Nc3ccc4c(c3)CC(=O)N4)ncc2C(F)(F)F)c1)S(C)(=O)=O | 0 | 0 | 0 | 0 | 0 | 0 | 31 | 12 | 0 | 3
7 | CSc1nccc(-c2c(-c3ccc(F)cc3)ncn2CCCN2CCOCC2)n1.Cl [SB-217146] | 0 | 17 | 0 | 0 | 0 | 5 | 14 | 35 | 0 | 9
8 | O=C(NCC1CC1)c1ccc(-c2cc(C(=O)NC3CC3)ccc2F)cc1 [GW810445] | 0 | 0 | 0 | 0 | 0 | 0 | 6 | 9 | 0 | 0
9 | Cl.c1ccc(Oc2ccc(Nc3ccnc4cc(-c5ccc(CN6CCNCC6)o5)ccc34)cc2)nc1 [GW567142] | 0 | 0 | 0 | 0 | 10 | 0 | 0 | 0 | 0 | 2
10 | CS(=O)(=O)c1cccc(CNc2nc(Nc3ccc4c(c3)[C@@H]3C[C@@H]4CNC3=O)ncc2C(F)(F)F)c1 | 0 | 0 | 0 | 0 | 0 | 0 | 24 | 0 | 0 | 0
11 | Cn1ccc2ncnc(Oc3ccc(NC(=O)Nc4ccnc(C(F)(F)F)c4)c(Cl)c3)c21 | 13 | 0 | 0 | 0 | 0 | 0 | 7 | 5 | 3 | 0
12 | FC(F)(F)c1cc(Br)cc(Nc2nccc(-c3cnn4ncccc34)n2)c1 [GW810578] | 25 | 3 | 16 | 51 | 10 | 30 | 10 | 25 | 0 | 23
13 | NC(=O)Nc1sc(-c2ccc(F)cc2)cc1C(N)=O [GW789449] | 19 | 0 | 0 | 30 | 1 | 18 | 22 | 0 | 0 | 0
14 | O=C(Nc1n[nH]c2cc(-c3ccco3)ccc12)C1CC1 [SB-737447] | 17 | 0 | 0 | 0 | 0 | 18 | 1 | 6 | 0 | 22
15 | CC(C)c1nc(-c2cccc(NS(=O)(=O)c3ccccc3)c2)c(-c2ccnc(Nc3ccc4c(c3)CN(C)CC4)n2)s1 [GSK1649598] | 0 | 10 | 11 | 25 | 4 | 33 | 56 | 28 | 0 | 18
16 | CC(=O)c1c(-c2ccncc2)[nH]c(-c2ccncc2)c1C [GW493036] | 0 | 0 | 0 | 38 | 0 | 0 | 26 | 11 | 0 | 9
17 | CCNCC(Cc1ccccc1)NC(=O)c1cc(Br)c(-c2ccnc3[nH]ccc23)s1.Cl.Cl (stereo not drawn) [GSK1383280] | 0 | 0 | 0 | 0 | 0 | 12 | 0 | 22 | 0 | 5

Row | SMILES | %Inh (PIK3C2G) [%] | %Inh (PIK3CA) [%] | %Inh (PIK3CB) [%] | %Inh (PIK3CD) [%] | %Inh (PIK3CG) [%] | %Inh (PIK4CB) [%] | %Inh (PIKFYVE) [%] | %Inh (PIM1) [%] | %Inh (PIM2) [%] | %Inh (PIM3) [%]
18 | COc1ccc(Nc2nccc(N3CCC(NC(=O)c4cccc(C#N)c4)C3)n2)cc1 (stereo not drawn) [GSK1379730] | 0 | 0 | 0 | 25 | 0 | 0 | 0 | 0 | 0 | 0
19 | COc1cc2ncn(-c3cc(OCC4CCCCC4)c(C(N)=O)s3)c2cc1OC [GSK204559] | 38 | 0 | 0 | 0 | 5 | 0 | 0 | 0 | 0 | 11
20 | Cc1ccn2nc(-c3ccc(F)cc3)c(-c3ccncc3)c2c1.Cl [GW457859] | 20 | 0 | 0 | 1 | 1 | 0 | 54 | 16 | 0 | 0
21 | CCn1c(-c2nonc2N)nc2cncc(CNC3CCNCC3)c21.Cl [SB-747651] | 0 | 0 | 0 | 2 | 0 | 15 | 0 | 93.4 | 81 | 80
22 | O=C(NOCC1CC1)c1cc(Br)c(F)c(F)c1Nc1ccc(I)cc1Cl | 0 | 0 | 0 | 0 | 0 | 0 | 41 | 0 | 9 | 1
23 | CC(=O)Nc1nc2cnc(Nc3cc(NC(=O)c4cccc(CC(C)(C)C#N)c4)ccc3C)nc2s1 | 60 | 11 | 66 | 54 | 8 | 27 | 0 | 16 | 8 | 22
24 | Cc1ccc(CC(=O)N2CCc3cc(-c4cn(C)c5ncnc(N)c45)ccc32)cc1 [GSK2634758] | 4 | 0 | 0 | 36 | 0 | 0 | 1 | 0 | 0 | 0
25 | Cn1cc(-c2cccc3c(N)c(C(N)=O)nnc23)cn1 | 26 | 0 | 0 | 20 | 18 | 16 | 0 | 0 | 0 | 0
26 | COc1cccc(OC)c1C(=O)Nc1cccc(-c2nn3ccccc3c2-c2ccnc(Nc3cccc(F)c3)n2)c1 [GSK361065] | 24 | 0 | 0 | 1 | 0 | 0 | 42 | 10 | 0 | 13
27 | Cc1ccc(Nc2ccnc(Nc3ccc4c(c3)CS(=O)(=O)C4)n2)cc1O.Cl [GW579362] | 42 | 2 | 0 | 0 | 31 | 67 | 0 | 29 | 0 | 5
28 | O=C1NCCc2[nH]c(-c3ccncc3)cc21 | 0 | 7 | 45 | 0 | 12 | 20 | 38 | 28 | 23 | 37
29 | COc1cc2c(Nc3ccc(NC(=O)c4ccccc4)cc3)ncnc2cc1OCCCN1CCOCC1 [GSK301329] | 0 | 0 | 0 | 0 | 0 | 0 | 0 | 0 | 0 | 0
30 | CN(c1ccc2c(c1)nc(NCc1ccc(F)cc1)n2C)c1ccnc(Nc2ccc(CS(C)(=O)=O)cc2)n1.Cl [GW813244] | 0 | 27 | 0 | 0 | 0 | 0 | 0 | 18 | 49 | 15
31 | CC(=O)Nc1ccc(-c2cc3ncnc(SCC(=O)O)c3s2)cc1 | 0 | 0 | 26 | 5 | 1 | 0 | 38 | 10 | 48 | 22
32 | O=C(Nc1ccccc1)c1cccc(Oc2ccc3nccn3n2)c1 | 6 | 0 | 0 | 11 | 0 | 68 | 0 | 0 | 5 | 0
33 | Cc1ccc(C(=O)Nc2ccc(Oc3ccc4nc(NC(=O)C5CC5)cn4c3)c(F)c2)c(=O)n1-c1ccccc1 | 0 | 0 | 0 | 0 | 0 | 0 | 14 | 1 | 0 | 0
